Screens (PubChem)
SARS PLpro yeast – inhibitors of SARS-CoV papain-like protease in yeast; S. cerevisiae expressing SARS-CoV PLpro, growth rescue; actives 0.19% (n = 330,000); Potency, µM (series often up to 32.9 µM), inactives show at the top dose activity, positive = growth rescue, actives largely listed as activators; note: 0% is about no effect; nearly all actives have a fitted effect of over 55% in size
NS1 inh – influenza NS1 inhibition. Potency, µM (top dose mostly 46.1 µM), for the others: at the highest dose activity, positive = more growth. actives 0.4% (n = 270,000). AID 2326; note: actives are rising curves; nearly all actives have a fitted effect of over 50% in size
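In this qHTS, NS1 from influenza A is expressed in budding yeast, where it slows growth. Cells are switched from glucose to 2% galactose medium (pH 6.0, -URA), treated with compound, and growth recovery is read at OD600.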
Pf growth 48h – inhibits P. falciparum growth in the first generation, 48 h; actives 5.9% (n = 310,000); P. falciparum luciferase growth in erythrocytes, 48 h; Potency, µM (series often up to 28.7 µM), inactives show top-dose activity change, negative = inhibition, hits mostly inhibitors; AID 504832; active = well fitted inhibition curve with a large enough effect; inconclusive = small, poorly fitted or top-dose-only effect, or another doubt; inactive = no such curve, though single readings can be large or run the other way; note: % is set by controls: 0 for no effect and ±100 for the full control effect
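Firefly luciferase activity from engineered P. falciparum reports growth; inhibitors lower the luminescent signal. Cultures contained 2% hematocrit erythrocytes at 0.1% final parasitemia.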
Pf growth 96h – P. falciparum growth inhibition at 96 hours | P. falciparum luciferase reporter growth, 96 h | Potency, µM (titrated, usually from 28.7 µM), for inactives: at the top dose activity change, negative = inhibition, actives largely listed as inhibitors | actives 6.9% (n = 320,000); active = well fitted inhibition curve with a large enough effect; inconclusive = small, poorly fitted or top-dose-only effect, or another doubt; inactive = no such curve, though single readings can be large or run the other way; note: % is set by controls: 0 for no effect and ±100 for the full control effect
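96 h incubation, 37 C, 5% CO2, of luciferase-reporter P. falciparum-infected RBCs (2% hematocrit, 0.05% parasitemia final) with test compounds; endpoint luminescence.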
RE007 growth inh – less growth of the S. pombe RE007 Vpr strain | S. pombe RE007 Vpr strain, BacTiter-Glo ATP luminescence, 24 h | Potency, µM (series often up to 92.2 µM), inactives show at the highest dose activity change, negative = less growth, actives largely listed as inhibitors | actives 0.21% (n = 360,000) | AID 651644; active = well fitted falling curve with a large enough effect; inconclusive = small, poorly fitted or top-dose-only effect; inactive = no such curve, though single readings can be large or run the other way; note: % is set by controls: 0 for no effect and ±100 for the full control effect; nearly all actives have a fitted effect of over 50% in size
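Fission yeast RE007 carrying one integrated HIV-1 vpr copy, seeded at OD 0.01 in PMG+AL medium with 23 nL pinned compound. Grown 24 h at 30 degrees; viability read by BacTiter-Glo luminescence after 5 min.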
* = called active by the depositor; [ ] = dose if it differs, or a comment. Shown are actives, neighbours in structure and some others; about 9.5% of the full set was active somewhere. Unless noted, calls come from the whole dose curve. Potency is the fitted concentration of half-maximal effect.

What do the screens show for `Cn1nnnc1SCC(=O)Nc1ccc2c(c1)OCO2`?
SARS PLpro yeast: 0%; NS1 inh: 3%; Pf growth 48h: 55%; Pf growth 96h: inconclusive; RE007 growth inh: -13%

What do the screens show for `Cc1ccc(SC[C@H](Cc2ccccc2)N2CCN(CC(C)C)CCC2=O)cc1`?
SARS PLpro yeast: -1%; NS1 inh: -39%; Pf growth 48h: inconclusive; Pf growth 96h: inconclusive; RE007 growth inh: -20%

What do the screens show for `O=C(NCc1ccccc1F)Nc1ccc([N+](=O)[O-])cc1`?
SARS PLpro yeast: 1%; Pf growth 48h: -5%; Pf growth 96h: 13µM*; RE007 growth inh: -13%

How did Cc1cc(C(F)F)n2nc(C(=O)Nc3sc4c(c3C#N)CCC(C)C4)nc2n1 (stereo unspecified) do in these assays?
SARS PLpro yeast: -2%; NS1 inh: 3%; Pf growth 48h: 21%; Pf growth 96h: -58%; RE007 growth inh: -23%

How did O=C(CSCc1ccc(Cl)cc1)Nc1ccccc1O do in these assays?
SARS PLpro yeast: 0%; NS1 inh: -8%; Pf growth 48h: 0%; Pf growth 96h: 153%; RE007 growth inh: -1%

How did COc1cccc(NC(=O)CSc2nc(O)c(C)c(=O)n2-c2ccc(C)cc2)c1 do in these assays?
SARS PLpro yeast: 3%; NS1 inh: 15%; Pf growth 48h: -5%; Pf growth 96h: 10µM*; RE007 growth inh: -3%

How did CCOC(=O)N1CCN(S(=O)(=O)N2CCCC(C(=O)NCc3cccc(OC)c3)C2)CC1 (stereo unspecified) do in these assays?
SARS PLpro yeast: 2%; NS1 inh: -1%; Pf growth 48h: -18%; Pf growth 96h: 6.6µM*; RE007 growth inh: -14%

Results for CCOC(=O)CN(C(=O)CNC(=O)c1ccco1)C(C(=O)NC1CCCCC1)c1cccnc1 (stereo unspecified) ?
SARS PLpro yeast: 1%; NS1 inh: 8%; Pf growth 48h: 21%; Pf growth 96h: -15%; RE007 growth inh: -6%

What do the screens show for `CCOc1ccccc1C(=O)Nc1cccc(-c2ccc(N3CCOCC3)nn2)c1`?
SARS PLpro yeast: -19%; Pf growth 48h: inconclusive; Pf growth 96h: 9.3µM*; RE007 growth inh: -6%

What do the screens show for `CCC(CO)Oc1cc(NCc2ccc(C)cc2)c2ncn(C(C)C)c2c1` (stereo unspecified)?
SARS PLpro yeast: -4%; RE007 growth inh: -8%

What do the screens show for `CNC(=O)CSc1nnc(-c2ccco2)n1-c1cc(C)ccc1C`?
SARS PLpro yeast: -1%; NS1 inh: 7%; Pf growth 48h: -14%; Pf growth 96h: 12µM*; RE007 growth inh: -2%

How did Oc1ccccc1C1CC(c2cccs2)=NC(c2cccc(Br)c2)N1 (stereo unspecified) do in these assays?
SARS PLpro yeast: -21%; Pf growth 48h: inconclusive; Pf growth 96h: 2.6µM*; RE007 growth inh: inconclusive

What do the screens show for `O=C(CC12CC3CC(CC(C3)C1)C2)N/N=C/c1ccc([N+](=O)[O-])o1`?
SARS PLpro yeast: 16%; NS1 inh: 5%; Pf growth 48h: 5.2µM*; Pf growth 96h: 71%; RE007 growth inh: -15%

Results for Cc1cc(C)cc(-n2nnc(C(=O)NCc3ccccc3)c2N)c1 ?
SARS PLpro yeast: -1%; NS1 inh: -1%; Pf growth 48h: 13µM*; Pf growth 96h: inconclusive; RE007 growth inh: -2%

Results for COC(=O)c1ccc(OCc2nn[nH]n2)cc1 ?
SARS PLpro yeast: -2%; NS1 inh: -7%; Pf growth 48h: 17%; Pf growth 96h: 5%; RE007 growth inh: 20%

How did O=C1NC[C@@H](CCCCN2C[C@H](Cc3ccc(O)cc3)N(Cc3ccccc3)C(=O)C2=O)N(CCC2CCCCC2)C1=O do in these assays?
RE007 growth inh: -7%

How did C=CCN(c1cccc(C(F)(F)F)c1)S(=O)(=O)c1cccc(C(=O)OCC(=O)NC)c1 do in these assays?
SARS PLpro yeast: -5%; NS1 inh: 11%; Pf growth 48h: inconclusive; Pf growth 96h: 12µM*; RE007 growth inh: 0%

Results for CCc1nnc(NS(=O)(=O)c2ccc(NCc3ccccc3O)cc2)s1 ?
SARS PLpro yeast: -2%; NS1 inh: -5%; Pf growth 48h: 18%; Pf growth 96h: 3.3µM*; RE007 growth inh: 0%

How did CCN1CCCC1CNCc1ccccc1OCc1ccc(F)cc1 (stereo unspecified) do in these assays?
SARS PLpro yeast: -3%; NS1 inh: 2%; Pf growth 48h: 10µM*; RE007 growth inh: -10%

Results for Nc1ccc(/C=C/C(=O)c2ccco2)cc1 ?
SARS PLpro yeast: -26%; NS1 inh: -5%; Pf growth 48h: 41%; Pf growth 96h: -9%; RE007 growth inh: inconclusive

How did NC(=O)CSc1nc2ccccc2c(=O)n1Cc1ccccc1 do in these assays?
SARS PLpro yeast: 5%; NS1 inh: 14%; Pf growth 48h: 7%; Pf growth 96h: 99%; RE007 growth inh: 1%

What do the screens show for `CC1CCN(C2CC(=O)N(c3ccc(Br)cc3Br)C2=O)CC1` (stereo unspecified)?
SARS PLpro yeast: -5%; NS1 inh: -88%; Pf growth 48h: 12%; Pf growth 96h: 59%; RE007 growth inh: 40µM*

What do the screens show for `CCOc1ccc(N(CC(=O)Nc2ccc3c(c2)OCCO3)S(=O)(=O)c2c(C)noc2C)cc1`?
SARS PLpro yeast: 1%; NS1 inh: -51%; Pf growth 96h: 10µM*; RE007 growth inh: -1%

How did COc1ccc(OC)c(-c2cc(C(=O)Nc3c(C)nn(Cc4ccccc4Cl)c3C)no2)c1 do in these assays?
SARS PLpro yeast: -4%; NS1 inh: -62%; Pf growth 48h: 13µM*; Pf growth 96h: 88%; RE007 growth inh: 12%

Results for C=CCn1c(=O)c2ccccc2n2c(SCC(=O)Nc3sc(C)c(CC)c3C(=O)OCC)nnc12 ?
SARS PLpro yeast: -2%; NS1 inh: -2%; Pf growth 48h: 12%; Pf growth 96h: 12%; RE007 growth inh: 1%

Results for O=C(CCN1CCCCC1)Nc1cccc(Cl)c1 ?
SARS PLpro yeast: 1%; NS1 inh: 4%; Pf growth 96h: inconclusive; RE007 growth inh: 21%

How did CCCCCn1c(=N)c(S(=O)(=O)c2ccc(Cl)cc2)cc2c(=O)n3cccc(C)c3nc21 do in these assays?
SARS PLpro yeast: 3%; NS1 inh: -6%; Pf growth 48h: 1.9µM*; Pf growth 96h: 12%; RE007 growth inh: 1%

How did O=C(N/N=C/c1ccc(F)cc1)c1ccccc1 do in these assays?
SARS PLpro yeast: -4%; Pf growth 48h: 102%; Pf growth 96h: 21%; RE007 growth inh: -8%

Results for CCOc1ccc(S(=O)(=O)N(CC(=O)NN=C2CCN(C)CC2)c2ccc(C)cc2)cc1 ?
SARS PLpro yeast: -3%; NS1 inh: inconclusive; Pf growth 48h: 9%; Pf growth 96h: -26%; RE007 growth inh: 6%

Results for CCOC(=O)[C@]12CCCC=C1N(Cc1ccc(Cl)cc1Cl)C(=O)[C@H](CC(=O)NCc1cccc3ccccc13)C2 ?
RE007 growth inh: -5%
